A short description of assay [1]: CEETOX_H295R_CORTISOL_noMTC: CeeTox H295R High-throughput Steroidogenesis Assay for Cortisol, maximum tolerated concentration (MTC) filtered results only (AID 2283916; active = hit-call score of the fitted dose curve at least 0.9, where 1 is the maximum; inactive = score below 0.9). Conditions: actives raise or lower the signal. The method, boiled down:
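H295R adrenal cells were pre-stimulated 48 h with 10 uM forskolin, then exposed 48 h to test chemical in 0.1% DMSO. Medium cortisol was measured by MTBE extraction and HPLC-MS/MS; bidirectional fit versus DMSO, concentrations not MTC-filtered.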

Assay [2] can be described thus: CEETOX_H295R_CORTIC_noMTC: CeeTox H295R High-throughput Steroidogenesis Assay for Corticosterone (CORTIC), maximum tolerated concentration (MTC) filtered results only (AID 2283917; active = hit-call score of the fitted dose curve at least 0.9, where 1 is the maximum; inactive = score below 0.9). To be noted: actives raise or lower the signal. The protocol:
(§1) CEETOX_H295R is a cell-based, multiplexed-readout assay that uses H295R, a human adrenal gland cell line, with measurements taken at 48 hours after chemical dosing in a 96-well plate.CEETOX_H295R_CORTIC_noMTC is one of 12 assay component(s) measured or calculated from the CEETOX_H295R assay (11 hormones and 1 viability assay). It is designed to make measurements of hormone induction, a form of inducible reporter, as detected with absorbance signals by HPLC-MS-MS technology. The concentrations for these components have not been pre-filtered for the maximum tolerated concentration (MTC) based on the MTT assay (_noMTC).Data from the assay component CEETOX_H295R_CORTIC_noMTC was analyzed into 1 assay endpoint. This assay endpoint, CEETOX_H295R_CORTIC_noMTC, was analyzed with bidirectional fitting relative to DMSO as the negative control and baseline of activity. […]
(§2) Cell culture and media preparation procedures were conducted in accordance with OECD Test No. 456 guidelines, with minor modifications. […] For steroid quantification, media samples were shipped to OpAns, LLC (Durham, NC) on dry ice, and samples were thawed to room temperature prior to liquid-liquid extraction. […] Steroid hormones were separated by HPLC, eluted using a reverse phase C18 gradient with electrospray positive ionization, followed by quantification by tandem mass spectrometry (MS/MS). […]

A short description of assay [3]: CEETOX_H295R_DOC_noMTC: CeeTox H295R High-throughput Steroidogenesis Assay for DOC, maximum tolerated concentration (MTC) filtered results only (AID 2283918; active = hit-call score of the fitted dose curve at least 0.9, where 1 is the maximum; inactive = score below 0.9). Conditions: actives raise or lower the signal. On the procedure: as §1, with “plate.CEETOX_H295R_DOC_noMTC” for “plate.CEETOX_H295R_CORTIC_noMTC”, “CEETOX_H295R_DOC_noMTC” for “CEETOX_H295R_CORTIC_noMTC”, “CEETOX_H295R_DOC_noMTC,” for “CEETOX_H295R_CORTIC_noMTC,”
Cell culture and media preparation procedures were conducted in accordance with OECD Test No. 456 guidelines, with minor modifications. […] For steroid quantification, media samples were shipped to OpAns, LLC (Durham, NC) on dry ice, and samples were thawed to room temperature prior to liquid-liquid extraction. […] Steroid hormones were separated by HPLC, eluted using a reverse phase C18 gradient with electrospray positive ionization, followed by quantification by tandem mass spectrometry (MS/MS). Data were acquired on a MassHunter Workstation Acquisition version B03.01 (Agilent Technologies, Inc.) and processed using MassHunter Quantitative Analysis for QQQ. Accuracy was determined for each hormone analyte from 3 standards to determine upper and lower limits of quantification (ULOQ and LLOQ, respectively) using a 7-point standard curve. Precision and accuracy of the extraction and quantification methods were calculated as the percent relative standard deviation (%RSD) of the spiked standards and percent spiked standard recovered, respectively. […] Test medium was removed following chemical exposure, and cell viability was evaluated in the same wells by MTT. […]

Assay [4] can be described thus: CEETOX_H295R_PROG_noMTC: CeeTox H295R High-throughput Steroidogenesis Assay for Progesterone (PROG), maximum tolerated concentration (MTC) filtered results only (AID 2283920; active = hit-call score of the fitted dose curve at least 0.9, where 1 is the maximum; inactive = score below 0.9). Conditions: actives raise or lower the signal. The method, boiled down: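 Progesterone synthesis in the human adrenal line H295R is measured by HPLC-MS/MS after 48 h chemical exposure following 48 h forskolin (10 uM) stimulation. Activity in either direction is fitted relative to DMSO.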

Assay [5] addresses PGR (gene 5241) (UniProt P06401). As to the kind of experiment: TOX21_PR_BLA_Followup_Antagonist_ratio: Tox21 HEK293 Progesterone Receptor (PR) Antagonism Beta-lactamase Follow-Up Assay, Ratio (AID 2283934).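 Note: PR-UAS-bla HEK293T cells stimulated with 1 nM R5020 agonist for 16 hr.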 The method, boiled down:
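Measured in PR-UAS-bla HEK293T cells co-treated with compound and 1 nM promegestone for 16 hr; beta-lactamase ratio read after 2 h FRET substrate loading, with parallel CellTiter-Glo cytotoxicity.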

Assay [6] in a line: TOX21_PR_BLA_Followup_Antagonist_viability: Viability Assessment in the Tox21 HEK293 Progesterone Receptor (PR) Antagonism Beta-lactamase Follow-Up Assay (AID 2283936).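 Note: cells exposed to compound with R5020 agonist for 16 h; hits lower the luminescence signal meaning cytotoxicity.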 The method, boiled down:
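PR-UAS-bla HEK293T cells in medium with 2% charcoal-stripped FBS were treated with compounds plus R5020 for 16 hr at 37C. After the beta-lactamase read, CellTiter-Glo was added to the same wells and luminescence read after 30 min at room temperature.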

Assay [7] in a line: TOX21_PR_BLA_Followup_Agonist_viability: Viability Assessment in the Tox21 HEK293 Progesterone Receptor (PR) Agonism Beta-lactamase Follow-Up Assay (AID 2283935).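 Note: signal loss means lower viability so actives are cytotoxic.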 The method, boiled down:
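Viability is read as CellTiter-Glo luminescence, where loss of signal indicates cytotoxicity. The cells are PR-UAS-bla HEK293T given compounds for 16 hr at 37C and 5% CO2, in the same wells used for the bla readout.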

Assay [8] addresses PGR (gene 5241) (UniProt P06401). As to the kind of experiment: TOX21_PR_BLA_Followup_Agonist_ratio: Tox21 HEK293 Progesterone Receptor (PR) Agonism Beta-lactamase Follow-Up Assay, Ratio (AID 2283933). The method, boiled down:
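Ratio-based beta-lactamase reporter signal after 16 hr compound treatment of PR-UAS-bla HEK293T cells at 37C. Substrate loading lasted 2 hr at room temperature.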

Assay [9] is described as follows: CEETOX_H295R_ESTRADIOL_noMTC: CeeTox H295R High-throughput Steroidogenesis Assay for Estradiol, maximum tolerated concentration (MTC) filtered results only (AID 2283919; active = hit-call score of the fitted dose curve at least 0.9, where 1 is the maximum; inactive = score below 0.9). To be noted: actives raise or lower the signal. The method, boiled down: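 Readout: dansyl-derivatized estradiol quantified by LC-MS/MS in medium from H295R cells dosed 48 h (0.1% DMSO) following 48 h forskolin (10 uM) prestimulation. Gain or loss of signal fitted against DMSO; no MTC filtering applied.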

Assay [10] in a line: CEETOX_H295R_ESTRONE_noMTC: CeeTox H295R High-throughput Steroidogenesis Assay for Estrone, maximum tolerated concentration (MTC) filtered results only (AID 2283921; active = hit-call score of the fitted dose curve at least 0.9, where 1 is the maximum; inactive = score below 0.9). Conditions: actives raise or lower the signal. The protocol:
as §1, with “plate.CEETOX_H295R_ESTRONE_noMTC” for “plate.CEETOX_H295R_CORTIC_noMTC”, “CEETOX_H295R_ESTRONE_noMTC” for “CEETOX_H295R_CORTIC_noMTC”, “CEETOX_H295R_ESTRONE_noMTC,” for “CEETOX_H295R_CORTIC_noMTC,”
as §2

The text below walks through data of PubChem BioAssay (EPA / NIEHS).

Records with an inconclusive call do not appear. Active and inactive are the calls of the source. Rule for the calls, unless noted: active = hit-call score of the fitted dose curve at least 0.9, where 1 is the maximum; inconclusive = response in the unintended direction; inactive = score below 0.9.

Sequence of PGR (gene 5241) (P06401 whole entry, looked up): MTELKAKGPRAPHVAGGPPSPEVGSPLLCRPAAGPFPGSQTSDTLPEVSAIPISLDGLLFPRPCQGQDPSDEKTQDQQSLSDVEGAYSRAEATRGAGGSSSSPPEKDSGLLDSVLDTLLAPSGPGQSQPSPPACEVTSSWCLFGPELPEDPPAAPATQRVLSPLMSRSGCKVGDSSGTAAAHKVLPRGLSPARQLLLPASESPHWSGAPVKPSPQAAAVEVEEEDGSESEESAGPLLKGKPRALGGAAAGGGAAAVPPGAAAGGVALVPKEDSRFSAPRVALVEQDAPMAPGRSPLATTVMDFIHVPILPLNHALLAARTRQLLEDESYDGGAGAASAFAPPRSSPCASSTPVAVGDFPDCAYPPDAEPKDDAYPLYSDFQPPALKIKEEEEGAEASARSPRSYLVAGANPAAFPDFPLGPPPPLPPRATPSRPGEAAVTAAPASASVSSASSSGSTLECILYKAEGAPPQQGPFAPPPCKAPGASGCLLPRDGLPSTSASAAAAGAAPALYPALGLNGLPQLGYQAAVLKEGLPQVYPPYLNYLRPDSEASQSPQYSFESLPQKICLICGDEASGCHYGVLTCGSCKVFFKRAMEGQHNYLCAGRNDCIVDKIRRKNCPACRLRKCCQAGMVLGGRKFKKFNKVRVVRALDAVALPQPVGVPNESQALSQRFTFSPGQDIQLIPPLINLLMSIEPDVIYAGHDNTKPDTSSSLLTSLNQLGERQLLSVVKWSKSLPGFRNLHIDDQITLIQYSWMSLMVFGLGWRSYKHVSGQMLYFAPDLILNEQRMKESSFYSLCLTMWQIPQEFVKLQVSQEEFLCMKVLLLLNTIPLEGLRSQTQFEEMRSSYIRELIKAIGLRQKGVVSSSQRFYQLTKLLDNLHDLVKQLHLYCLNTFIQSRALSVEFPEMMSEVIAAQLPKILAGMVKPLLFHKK

On to `COc1ccc(OC)c(N=Nc2c(O)ccc3ccccc23)c1`, for which the outcome in assay [1], in [2], in assay [3] and in [4] was inactive.
On to `C=C1CC[C@H](O)C/C1=C/C=C1\CCC[C@]2(C)[C@@H]([C@H](C)/C=C/[C@H](C)C(C)C)CC[C@@H]12`, for which the outcome in [5] and in [6] was inactive.
As for `O=c1c(O)c(-c2ccc(O)cc2)oc2cc(O)cc(O)c12`, the AC50 – broadly, the concentration giving half of the maximal activity seen – in assay [5] is 43.7 µM (active). Further, the compound was classed as inactive in assay [7].
Regarding `C=C[Si]1(C)O[Si](C)(C=C)O[Si](C)(C=C)O[Si](C)(C=C)O1` (stereo not drawn), the call in assay [1], in assay [3] and in assay [4] was inactive.
Turning to `CCCOC(=O)c1c(Cl)c(Cl)c(Cl)c(Cl)c1C(=O)OCCC`, the AC50 in [5] is 9.87 µM (active). For the same compound, the result in assay [7] and in assay [6] was inactive.
Consider `O=C(Nc1ccc2c(c1)Cc1ccccc1-2)C(F)(F)F`, for which the outcome in [8], in assay [7] and in [6] was inactive. In assay [5], the AC50 is 19.6 µM (active).
Regarding `O=C(Nc1ccc2c(O)c(N=Nc3ccc(N=Nc4ccc(S(=O)(=O)O)cc4)cc3)c(S(=O)(=O)O)cc2c1)c1ccccc1`, the compound was called inactive in [9], in [4] and in assay [10].
On to `CC=Cc1ccc(OC)c(OC)c1`, for which the compound was called inactive in assay [1] and in [3]. The AC50 in assay [2] is 39.5 µM (active).
`N#Cc1ccc(CC(=O)c2cccc(C(F)(F)F)c2)cc1`: the AC50 in assay [5] is 46.1 µM (active). The compound was classed as inactive in assay [7] and in assay [6].
On to `Clc1ccc(C(c2ccccc2Cl)C(Cl)Cl)cc1` (stereo not drawn), for which, in assay [5], the AC50 is 11 µM (active). In addition, the compound was called inactive in assay [7] and in assay [6].
As to `CCOC(=O)C(C#N)=C(c1ccccc1)c1ccccc1`, in assay [5], the AC50 was 15.2 µM (active). Further, the call in assay [7] and in assay [6] was inactive.
